Rows were chosen to be rich in hits. Some 1.9% of all compounds tested hit in one or more screens of this group.
TDP-43 yeast inh = rescues yeast growth from TDP-43 toxicity; actives 1.8% (n = 410,000); TDP-43 expressing yeast growth rescue, BacTiter-Glo, 24 h; Potency, µM (doses to about 46.1 µM), usual class: activators; also: nearly all actives have a fitted effect of over 50% in size
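Readout is BacTiter-Glo luminescence of cell growth, so inhibitors register as activators. TDP-43-expressing yeast at OD600=0.02 in galactose medium, after raffinose pregrowth to mid-log, were incubated with compound for 24 hr at 30 deg C.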
FUS yeast rescue = suppressors of FUS proteinopathy in yeast; S. cerevisiae FUS-expressing, growth rescue, OD600, 24 h; Potency, µM (top dose mostly 76.6 µM), usual class: activators; actives 0.24% (n = 390,000); also: nearly all actives have a fitted effect of over 55% in size
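Read-out: OD at 600 nm after 24hr at 30C, reporting rescue of FUS-induced yeast toxicity. Cells at OD 0.005 in galactose (2%) minimal medium; compounds tested in a dilution series; CP55940 titration from 92uM final as control.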
LDHA inh = inhibitors of human lactate dehydrogenase A | purified LDHA, NADH/diaphorase-resazurin fluorescence; hits give low values | actives 0.15% (n = 480,000) | activity change, % (values are at about 110 or 230 µM) | AID 1347041 | P00338; in the data active = activity change below about -30%; inconclusive = mostly about -25% to -30%
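Human LDH5 (2 nM) was incubated with 0.06 mM NADH and 0.2 mM pyruvate for 5 min at room temperature in Tris pH 7.4. Remaining NADH was coupled through diaphorase/resazurin, and resorufin fluorescence was read at 0 and 20 min.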
aSyn rescue = alpha-synuclein toxicity inhibition in yeast. actives 0.14% (n = 370,000). Potency, µM (highest dose often 46.1 µM), usual class: activators. AID 652106. Yeast expressing alpha-synuclein, growth rescue, BacTiter-Glo, 24 h; also: nearly all actives have a fitted effect of over 65% in size
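Rescue of yeast growth: cells expressing toxic alpha-synuclein, induced in galactose at OD600 0.02, incubated with compound 24 h at 30 C. ATP luminescence quantified growth; inhibitors of toxicity appear as activators.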
PTHR1 ag = agonists of human PTHR1 parathyroid hormone receptor | Q03431 | HEK293 GP2 PTHR1 cells, GloSensor cAMP luminescence, 1 h | AID 743266 | actives 0.075% (n = 410,000) | Potency, µM (titrated, usually from 115 µM), hits mostly activators; also: nearly all actives have a fitted effect of over 55% in size
Target sequence (Q03431 whole entry, looked up): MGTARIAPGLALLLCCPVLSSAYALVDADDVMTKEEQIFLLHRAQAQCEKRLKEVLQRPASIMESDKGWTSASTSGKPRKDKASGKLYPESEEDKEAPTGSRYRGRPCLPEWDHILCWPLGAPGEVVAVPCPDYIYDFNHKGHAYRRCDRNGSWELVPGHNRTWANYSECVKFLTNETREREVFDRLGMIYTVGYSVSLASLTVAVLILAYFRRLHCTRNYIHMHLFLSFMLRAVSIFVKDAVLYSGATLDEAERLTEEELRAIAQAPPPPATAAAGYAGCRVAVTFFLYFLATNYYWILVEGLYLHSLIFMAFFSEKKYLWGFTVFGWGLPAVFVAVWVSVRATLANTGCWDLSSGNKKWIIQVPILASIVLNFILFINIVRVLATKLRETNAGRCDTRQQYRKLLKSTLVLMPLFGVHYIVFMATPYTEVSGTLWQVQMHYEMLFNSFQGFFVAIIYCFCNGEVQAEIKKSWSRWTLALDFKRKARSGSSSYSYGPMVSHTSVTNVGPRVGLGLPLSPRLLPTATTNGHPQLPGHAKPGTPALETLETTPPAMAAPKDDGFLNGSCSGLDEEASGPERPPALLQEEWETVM
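HEK-293-derived GP2 cells expressing PTHR1 and a GloSensor cAMP reporter, 3,000/well, plated overnight, given luciferin plus IBMX (each 0.5 mM as added) for 1 h at 37 °C, then compound for 1 h at 37 °C. Luminescence was read after 15 min at room temperature.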
Abeta rescue = restores growth of yeast expressing A-beta42 peptide | yeast expressing A-beta42, growth rescue, OD600, 48 h; response scale: 0% DMSO, 100% iron-clioquinol control | AID 1347071 | actives 0.063% (n = 410,000) | Potency, µM (doses to about 46.1 µM), usual class: activators; also: nearly all actives have a fitted effect of over 55% in size
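Growth rescue measured by 600 nm absorbance after 48 h yeast culture at 30 C with compound. Values normalized between DMSO and an equimolar ferric chloride plus clioquinol control.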
Each line names hits and unclear results; the compound was inactive in the other large screens. Unless noted, calls follow the shape of the dose curve; as a rule, active = well fitted curve in the direction sought with a large enough effect; inconclusive = small, poorly fitted or top-dose-only effect, or another doubt; inactive = no such curve, though single readings can be large; an effect the other way counts as inactive or inconclusive.

O=S(=O)(Nc1cccc2cccnc12)c1cccc2ccccc12	aSyn rescue inconclusive (no result: TDP-43 yeast inh, FUS yeast rescue, PTHR1 ag, Abeta rescue)
COCCNc1nc2cc(-c3ccccc3OC)sc2c(=O)n1C	TDP-43 yeast inh 14µM
Cc1[nH]c2ccccc2c1C(c1ccccc1)c1ccc(Cl)s1 (stereo not given)	TDP-43 yeast inh 35.5µM, Abeta rescue inconclusive (no result: aSyn rescue)
Cn1c(=O)[nH]c(=O)c2c1nc(NCCc1ccccc1)n2Cc1cccc2ccccc12	none (no result: TDP-43 yeast inh, FUS yeast rescue, aSyn rescue, PTHR1 ag, Abeta rescue)
O=C(CSc1ccc(-c2ccco2)nn1)Nc1ccccc1F	TDP-43 yeast inh 28µM
O=C(Nc1nnc(-c2cccs2)o1)c1cccc(C(F)(F)F)c1	TDP-43 yeast inh 7.08µM, aSyn rescue 3.16µM, Abeta rescue 6.31µM
Cc1cc(C)nc(NC(=NCCc2c[nH]c3ccc(Cl)cc23)NC(=O)c2ccccc2C)n1	aSyn rescue 0.562µM
COc1ccccc1CNS(=O)(=O)c1ccc(Br)s1	TDP-43 yeast inh 12.6µM
COc1ccc(C(C)=O)cc1CSc1c(C)c(C)cc(C)c1C	none (no result: TDP-43 yeast inh, FUS yeast rescue, aSyn rescue, PTHR1 ag, Abeta rescue)
COC1=C/C(=C/c2c(N)n3nc(-c4ccc(C)cc4)sc3nc2=O)C=CC1=O	LDHA inh -30
CSc1cccc(NS(=O)(=O)c2cc3[nH]c(=O)c(=O)[nH]c3cc2C)c1	none (no result: TDP-43 yeast inh, FUS yeast rescue, aSyn rescue, PTHR1 ag, Abeta rescue)
CCNC(=S)N/N=C(/C)c1cccc(F)c1	none (no result: TDP-43 yeast inh, FUS yeast rescue, aSyn rescue, PTHR1 ag, Abeta rescue)
O=c1c2c3c(sc2nc2n1CCCCC2)CCCC3	TDP-43 yeast inh 12.6µM
Cc1ccc(C(=O)c2coc3ccc(O)c(Cl)c23)cc1	TDP-43 yeast inh 16µM
O=C(CCc1c[nH]c2ccccc12)OCc1cccc([N+](=O)[O-])c1	TDP-43 yeast inh inconclusive, Abeta rescue 11µM
CC(=O)Nc1ccc(-c2ccnc3c2CC(C(=O)Nc2cccc(Oc4ccccc4)c2)O3)cc1 (stereo not given)	TDP-43 yeast inh inconclusive, FUS yeast rescue 11µM
C[C@@]12CCC=C[C@H]1[C@H](c1ccccc1Br)N(Cc1ccccc1)C2=O	TDP-43 yeast inh 35µM, FUS yeast rescue inconclusive
CC(NC(=O)/C(C#N)=C\c1ccccc1OC(F)F)c1ccccc1 (stereo not given)	none (no result: TDP-43 yeast inh, FUS yeast rescue, aSyn rescue, PTHR1 ag, Abeta rescue)
CC(=O)Nc1nc(-c2cccs2)cs1	none
Cn1nc(C(=O)N2CCN(c3ccc(Cl)cc3)CC2)c2c1-c1ccccc1S(=O)(=O)C2	TDP-43 yeast inh inconclusive, FUS yeast rescue inconclusive
O=C(Nc1ccccc1)c1nn(Cc2ccccc2)c(=O)c2ccccc12	none (no result: TDP-43 yeast inh, FUS yeast rescue, aSyn rescue, PTHR1 ag, Abeta rescue)
Cn1cc(C(=O)N2CCN(C(=O)c3cccs3)CC2)c2ccccc21	none (no result: TDP-43 yeast inh, FUS yeast rescue, aSyn rescue, PTHR1 ag, Abeta rescue)
Cc1cccc(N(CC(=O)NCCSCc2ccccc2)S(C)(=O)=O)c1C	none
CC12CCC(=O)C=C1CCC1C2CCC2(C)C(c3csc(N)n3)CCC12 (stereo not given)	FUS yeast rescue inconclusive, aSyn rescue 17.8µM
CNc1oc(-c2cccs2)nc1S(=O)(=O)c1ccccc1	none
CN(C)c1cccc(NC(=O)C2Cc3c(-c4ccccc4Oc4ccccc4)ccnc3O2)c1 (stereo not given)	FUS yeast rescue 25µM
COc1cccc(NC(=O)COC(=O)c2nc(Cl)ccc2Cl)c1	TDP-43 yeast inh 16µM
O=C(Nc1ccc(Cl)cc1)c1csc(COCCO)n1	none
CC(=O)c1cccc(NC(=O)C2C(c3ccccc3)C2(Cl)Cl)c1 (stereo not given)	TDP-43 yeast inh inconclusive
C[C@@H]1CN([C@H](C)CO)C(=O)c2c(c3ccccc3n2C)-c2ccccc2CO[C@@H]1CN(C)C(=O)Nc1ccccc1C(F)(F)F	TDP-43 yeast inh 20µM
C/C=C/C1=CC(=O)C[C@H](c2ccc3c(c2)OCO3)C1	TDP-43 yeast inh 11µM
CCOC(=O)c1cnc2ccc(OCC)cc2c1N1CCN(c2ccccc2F)CC1	TDP-43 yeast inh 16µM, FUS yeast rescue inconclusive (no result: aSyn rescue)
CCN(CC)S(=O)(=O)N(C)Cc1ccc2c(c1)OCCO2	none (no result: TDP-43 yeast inh, FUS yeast rescue, aSyn rescue, PTHR1 ag, Abeta rescue)
CN(C)C(=O)CN1CCN(C(C(=O)O)c2c(-c3ccccc3)[nH]c3ccccc23)CC1 (stereo not given)	none (no result: TDP-43 yeast inh, FUS yeast rescue, aSyn rescue, PTHR1 ag, Abeta rescue)
CC(C)(C#N)Nn1cnnc1	FUS yeast rescue 15.8µM
COC(=O)c1ccc(CSc2nnc(CS(=O)Cc3ccc(Br)cc3)n2-c2ccccc2)cc1 (stereo not given)	TDP-43 yeast inh 25µM (no result: FUS yeast rescue)
O=C(OCC(F)(F)C(F)F)c1cccnc1	none (no result: TDP-43 yeast inh, FUS yeast rescue, aSyn rescue, PTHR1 ag, Abeta rescue)

Screening results as filed in PubChem.
